Bioassay records from PubChem.
Shown are actives, neighbours in structure and some others; about 0.35% of the full set was active somewhere.
Apoferritin bind – binds horse apoferritin like a general anesthetic | apoferritin/1-aminoanthracene competitive binding, fluorescence | Potency, µM (doses to about 77.5 µM), for inactives: top-dose activity change, negative = displacement, usual class: inhibitors | actives 0.074% (n = 350,000); also: nearly all actives have a fitted effect of over 20% in size
Target sequence (P02791 2-175 limits assumed): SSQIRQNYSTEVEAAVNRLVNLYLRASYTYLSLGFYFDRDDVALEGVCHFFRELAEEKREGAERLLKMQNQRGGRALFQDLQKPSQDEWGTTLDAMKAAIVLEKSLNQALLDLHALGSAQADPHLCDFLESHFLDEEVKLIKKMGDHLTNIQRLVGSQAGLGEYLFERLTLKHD
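10 uM apoferritin + 50% sat. 1-AMA, PBS; cpd 10 min RT; Ex380/Em535 endpoint; normalized to free probe vs complex; 4-param Hill fit; propofol titration as pos. ctrl.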
Chronic BCR inh – blocks chronic active B-cell receptor signaling | actives 0.05% (n = 340,000) | AID 493014 | ABC-DLBCL IkBa-CBG/CBR reporter, luminescence ratio, 4 h | Potency, µM (series often up to 46.1 µM), inactives show at the highest dose activity change, negative = inhibition, actives largely listed as inhibitors; active = well fitted inhibition curve with a large enough effect in the signal ratio, with a control signal flat, not every such curve was filed as active; inconclusive = small, poorly fitted or top-dose-only effect, or effect the other way, or a change in a side signal; the % refers to the signal ratio;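 also: plate controls were basal doxycycline-induced cells for no effect and cells given 10 µM MG132 for full effect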
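Doxycycline induced both beetle luciferases in TMD8 lymphoma cells; IKK-driven degradation limits the IkappaBalpha-fused green signal, while red luminescence normalises for cell number and nonspecific effects. Compounds tested up to 46 uM, 4 hrs.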
GLS inh – inhibitors of human glutaminase (GLS); Potency, µM (titrated, usually from 45.5 µM), for inactives: top-dose activity change, negative = inhibition, most hits filed as inhibitors; O94925; GLS enzymatic activity, qHTS titration; actives 0.21% (n = 410,000)
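Compounds were pin-transferred onto hKGA, after which L-glutamine (1 mM solution) and a detection mix of glutamate oxidase, HRP and Amplex Red were added. Initial and 30 min RT fluorescence reads were collected.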
B2AR arrestin – recruits beta-arrestin to the human beta2-adrenergic receptor; beta-arrestin recruitment to beta2AR, cell-based reporter; Potency, µM (highest dose often 46.1 µM), without a hit: at the highest dose activation, most hits filed as activators; actives 0.02% (n = 330,000); AID 492947;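 also: 0% = DMSO controls and full agonism = EC100 isoproterenol or metaproterenol; nearly all actives have a fitted effect of over 65% in size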
Target sequence (P07550 whole entry, looked up): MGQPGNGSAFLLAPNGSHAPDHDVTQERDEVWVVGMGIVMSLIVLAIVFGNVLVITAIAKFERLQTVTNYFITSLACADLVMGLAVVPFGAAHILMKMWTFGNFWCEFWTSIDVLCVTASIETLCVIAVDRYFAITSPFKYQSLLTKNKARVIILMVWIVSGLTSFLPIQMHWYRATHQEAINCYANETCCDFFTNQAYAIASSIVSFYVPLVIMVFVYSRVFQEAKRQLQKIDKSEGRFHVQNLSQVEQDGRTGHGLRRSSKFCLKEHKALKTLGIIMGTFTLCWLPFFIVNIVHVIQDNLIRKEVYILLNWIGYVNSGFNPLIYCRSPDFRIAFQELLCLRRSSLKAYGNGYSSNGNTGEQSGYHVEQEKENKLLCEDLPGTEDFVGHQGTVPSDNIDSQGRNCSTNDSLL
MBNL1-CUG inh – blocks human MBNL1 binding to CUG repeat RNA. Potency, µM (highest dose often 57.5 µM), for inactives: top-dose activity change, negative = inhibition, most hits filed as inhibitors. AID 2675. TR-FRET MBNL1-His/biotin-(CUG)12 binding, 665/545 ratio. actives 0.036% (n = 280,000); active = well fitted inhibition curve with a large enough effect in the signal ratio, with a control signal flat, not every such curve was filed as active; inconclusive = small, poorly fitted or top-dose-only effect, or effect the other way, or a change in a side signal; inactive = no such curve, though single readings can be large or run the other way; the % refers to the signal ratio
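Ratiometric TR-FRET (665 over 545 nm, excitation 340 nm) tracks disruption of MBNL1-His/biotin-(CUG)12 complex after 60 min at room temperature, with compounds at 92 nM to 58 uM final.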
* marks the source's active call; other numbers are inactive results; ? = inconclusive; nt = no result given; [ ] = remark or other dose. Unless noted, calls follow the shape of the dose curve; as a rule, active = well fitted curve in the direction sought with a large enough effect; inconclusive = small, poorly fitted or top-dose-only effect, or another doubt; inactive = no such curve, though single readings can be large; an effect the other way counts as inactive or inconclusive. Unless noted, % is scaled to controls: 0 for no effect and ±100 for the full control effect; potency is read from the fitted curve at half-maximal effect.

SMILES | Apoferritin bind | Chronic BCR inh | GLS inh | B2AR arrestin | MBNL1-CUG inh
Cn1nnc2sc3c(c2c1=O)CCCC3 | 32µM* | 0% | -8% | -1% | ?
Cc1cccc(N2CCN(c3ccc4cc(S(=O)(=O)N5CCC(C)CC5)ccc4n3)CC2C)c1 (stereo unspecified) | 9% | nt | 5% | nt | nt
Cc1ccccc1-c1nc2c3ccccc3nc(=S)n2[nH]1 | 0% | ? | -16% | 10µM* | 0%
Clc1ccccc1N/N=C/c1ccc2c(c1)OCO2 | 7% | 0% | 25µM* | 3% | ?
COc1ccccc1Nc1ccc(N)cc1 | -16% | -14% | 11µM* | 0% | 4%
COc1ccc(N(C(=O)CCl)C(C)(C(=O)Nc2c(C)cccc2C)c2ccccn2)cc1 (stereo unspecified) | -1% | ? | 12% | 13µM* | 14%
Cc1cccc(-c2nc(C)c(CCNC(=O)C(=O)Nc3ccc(C)c(C)c3)s2)c1 | -9% | nt | 4% | nt | nt
Nc1cccc2c1C(=O)N(CC(=O)NC13CC4CC(CC(C4)C1)C3)C2=O | 172% | 7% | 1% | 0% | 14%
COc1cccc(NC(=O)CSc2nccn2C2CCCC2)c1 | -6% | 4% | 6% | nt | nt
Cn1cc([N+](=O)[O-])c(C(=O)Nc2ccc(C3CCCCC3)cc2)n1 | 7.9µM* | 8% | 2% | -1% | ?
Cc1ccc(N2CCN(C(=O)CCS(=O)(=O)c3cc4c(cc3Cl)NC(=O)CO4)CC2)c(C)c1 | -21% | nt | 14% | nt | nt
O=C(Nc1ccc([N+](=O)[O-])cc1)c1ccc(S(=O)(=O)N2CCCC2)cc1 | 4% | -10% | -4% | 0% | -4%
N#Cc1ccc(NC(=O)COC(=O)CNC(=O)C2CCCCC2)cc1 | 8.9µM* | 14% | 7% | 0% | -7%
COc1cccc(CN(C(=O)c2oc3ccccc3c2C)C2CCS(=O)(=O)C2)c1 (stereo unspecified) | 1% | nt | 0% | nt | nt
Cc1ccccc1Nc1c(-c2cccnc2)nc2ccc(Cl)cn12 | -7% | nt | 26% | nt | nt
Oc1ccc(-c2nc3cnccn3c2Nc2ccc3c(c2)OCCO3)cc1 | -20% | 18µM* | -11% | 0% | ?
COc1cc(C(=O)Nc2cc(C)ccc2OCc2cc(=O)n3c(C)csc3n2)cc(OC)c1OC | 5% | nt | 2% | nt | nt
COc1ccc(N=c2ssnc2Cl)cc1 | -12% | -7% | -10% | -1% | 13%
O=C(O)c1cc(Cl)c2c(c1)[C@@H]1C=CC[C@@H]1[C@H](c1ccc(S(=O)(=O)N3CCOCC3)cc1)N2 | -8% | 1% | 13µM* | -1% | ?
O=C(Cn1cnc2ccccc2c1=O)OCC(=O)c1ccc2c(c1)OCCO2 | 16µM* | -1% | -7% | -1% | -11%
CC1=NN(c2ccc(C)cc2)C(=O)/C1=C\C=C\c1ccccc1 | -7% | -8% | -4% | 0% | -15%[11.5 µM]
Oc1c(N=Nc2ccc(F)cc2)ccc2ccccc12 | -12% | -4% | -33% | 0% | 17%
CC(C)(C)CC(=O)Nc1ccc(Nc2ccccc2)cc1 | 8.9µM* | 9% | -3% | 0% | 1%
CC(=O)OC1CCC2(C)C(=CCC3C2CCC2(C)C(C(C)=O)CCC32)C1 (stereo unspecified) | nt | nt | 0% | nt | nt
COc1ccc2c(c1)C(C)=CC(C)(C)N2S(=O)(=O)c1ccc(NC(C)=O)cc1 | -21% | 4.5µM* | -18% | 1% | 8%
SMILES | Apoferritin bind | Chronic BCR inh | GLS inh | B2AR arrestin | MBNL1-CUG inh
COc1ccc(CC(=O)n2[nH]c(=O)ccc2=O)cc1OC | -6% | 8% | 10µM* | 0% | -2%
O=C(COc1ccccc1)NC1CCCCCCC1 | 45µM* | 1% | 5% | 0% | -5%
Cc1c(NC(=O)/C(C#N)=C/c2c(Oc3ccccc3)nc3ccccn3c2=O)c(=O)n(-c2ccccc2)n1C | -13% | 18µM* | 8% | 0% | ?
CC(NC(=O)Cn1nc(-c2ccccc2)c2ccccc2c1=O)c1ccccc1 (stereo unspecified) | 14µM* | 0% | 4% | 0% | -8%
CC(=O)c1ccc2c(c1)C1C=CCC1C(C(=O)O)N2 (stereo unspecified) | -20% | -5% | 2.5µM* | 0% | ?
CCN1CCN(c2cc3c(cc2F)c(=O)c(S(=O)(=O)c2ccc(OC)cc2)cn3CC)CC1 | 7% | nt | -1% | nt | nt
CCOc1ccccc1Oc1nc(C)nc2c1oc1ccccc12 | -13% | 13µM* | 1% | nt | nt
CC1=NN(Cc2ccccc2)C(=O)C1C(c1ccc(Cl)cc1)C(C#N)C#N (stereo unspecified) | -6% | 21µM* | 4% | -1% | nt
CCc1ccc(NC(=O)CC2C(=O)OCCN2CC)cc1 (stereo unspecified) | -11% | nt | -4% | nt | nt
O=C(NNc1cc(Cl)ccc1Cl)c1cccs1 | -23% | 2% | 13µM* | 0% | nt
O=C(Nc1ccc(S(=O)(=O)N2CCCCCC2)cc1)c1[nH]ncc1[N+](=O)[O-] | 13µM* | ? | nt | 0% | ?
COc1cccc(CNCCNC(=O)c2nonc2N)c1 | 8% | -8% | -10% | -1% | 13%
Cc1ccc(CN2CCC(CNC(=O)c3cc4ccc5cccnc5c4[nH]3)CC2)cc1 | ? | nt | 3% | nt | nt
CN(C)c1ccc2c(-c3ccccc3)c3ccc(=[N+](C)C)cc-3oc2c1 | -12% | nt | nt | nt | nt
C=C1C[C@@H]2[C@H]3CCC4=CC(=O)C=C[C@]4(C)[C@@]3(F)[C@@H](O)C[C@]2(C)[C@]1(O)C(=O)COC(C)=O | nt | nt | -5% | nt | nt
COc1cccc(NC(=O)Cn2nnc(-c3nc(-c4ccccc4)no3)c2N)c1 | 3% | -29% | -11% | nt | nt
COc1cc(OC)c(NC(=O)c2ccc3nc(C(C)C)oc3c2)cc1Cl | -9% | nt | 7% | nt | nt
CC(C)Oc1ccc(/C=N/NC(N)=S)cc1 | 1% | ? | 9% | 16µM* | 1%
Cn1c(NNC(=O)C(c2ccccc2)c2ccccc2)cc(=O)n(C)c1=O | -11% | ? | 8.9µM* | 1% | -9%
OC[C@@H]1OC(O)[C@H](O)[C@H](O)[C@H]1O (stereo partly specified) | 11% | nt | nt | nt | nt
O=C(Nc1ccccc1F)c1nc(S(=O)(=O)Cc2ccccc2F)ncc1Cl | 88% | nt | -1% | nt | nt
N#C[C@H]1C[C@H]2C[C@@H]2N1C(=O)[C@@H](N)C12CC3CC(CC(O)(C3)C1)C2 | nt | nt | -8% | nt | nt
O=C(CCCOc1ccccc1)N1CCN(c2ccccc2)CC1 | -18% | -20% | 6% | -2% | 6%
CCN(CC)CCOC(=O)c1cccnc1 | nt | nt | -2% | nt | nt
Cc1ccc(-n2c(=O)c3sccc3n(CC(=O)NCc3ccco3)c2=O)cc1 | -4% | -2% | 0% | 0% | -6%
CC1CCN(C(=O)COc2ccc(Nc3ccccc3)cc2)CC1 | ? | 0% | ? | 0% | -1%
COc1ccc(C(=O)Cc2cc(OC)c(OC)cc2[N+](=O)[O-])c(OC)c1 | -14% | 1% | 11µM* | 0% | 6%
O=C(O)COc1ccccc1C(Nc1ccccn1)c1cc(Cl)c2cccnc2c1O (stereo unspecified) | -8% | -4% | -11% | 0% | 21%
